Data on 40 compounds can be found in PubChem BioAssay (NCATS).

Results filed as inconclusive are left out. Values without a mark were called inactive. Calls of active or inactive are those of the source. The call rests on the fitted dose curve; in most records, active means well fitted cell-killing curve with a large enough effect; inconclusive means small, poorly fitted or top-dose-only effect, or effect the other way; inactive means no such curve, though single readings can be large or run the other way.
Potency means the concentration at half of the fitted maximal effect.

A short description of this experiment: Viability qHTS for spleen associated tyrosine kinase inhibitor (SYKi) drug resistant MV4-11 cells (AID 1963824). Further: nearly all actives have a fitted effect of over 35% in size. To be noted: SYKi-resistant MV4-11 viability, CellTiter-Glo, 72 h; series mostly up to 45 µM. In a few lines:
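SYK-inhibitor-resistant MV4-11 AML cells were seeded at 500 per well onto compound and cultured 72 hours (37 °C, 5% CO2). CellTiter-Glo was then added, and after 10 min at room temperature, luminescence gave viability.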
Turning to `C=C(CO[C@@H]1O[C@H](CO[C@@H]2OC[C@](O)(CO)[C@H]2O)[C@@H](O)[C@H](O)[C@H]1O)C1Cc2cc(C(C)=O)ccc2O1` (stereo not given in full), the Potency result is “inactive”.
As to `COc1cc(/C=C/C(=O)OC2[C@H](O)CC(O)(C(=O)O)C[C@H]2O)ccc1O` (stereo not given in full), the Potency entry was “inactive”.
Same read-out and setting: with `COc1ccc(Cl)cc1NC(=O)Nc1cc(C)nc2ccccc12` the figure was 14.6 µM (active); with `CC(Oc1cc(-n2cnc3ccc(CN4CCN(C)CC4)cc32)sc1C(N)=O)c1ccccc1C(F)(F)F` (stereo not given), 0.461 µM (active).
On the same count and under the same terms, with `CCCCOC(=O)NC(=O)C1c2ccccc2Oc2ccccc21` the entry was “inactive”.
As for `CC(=O)O[C@@H]1CC(C)=C2[C@H]1[C@H](C)CC[C@H]2/C=C(\C)C(=O)O`, the Potency is 16.4 µM (active).
Consider `[2H]C([2H])(Nc1nc(-c2ccccc2C([2H])(C([2H])([2H])[2H])C([2H])([2H])[2H])ncc1C)c1ccc(-n2ccnn2)cc1`, for which the Potency was 11.8 µM (active).
For the compound `CC(C)C(=O)OC[C@H]1O[C@H](O[C@H]2O[C@H](CO)[C@@H](O)[C@H](O)[C@H]2O)[C@H](O)[C@@H](O)[C@@H]1O`, the Potency result was “inactive”.
The same measure, in the same setting: with `C/C=C/C=C/C(=O)O[C@@H]1C=C2COC(=O)[C@]2(O)[C@@]2(C)CCCC(C)(C)[C@H]12` the figure was 16.1 µM (active).
With `O=C(O)c1ccc(NC(=O)[C@H](CC2CCCC2)n2cnc(C(F)(F)F)c2)nc1`, the Potency was 2.91 µM (active).
With `CS(=O)(=O)c1ccc(-c2cn3ccccc3n2)cc1`, the Potency result is “inactive”.
Still for that read-out and setting: as for `CC(=O)OC1CC(=O)C2(C)C3CC4=C(OC(C)CC4=O)OC3(C)CCC2C1(C)C` (stereo not given), the entry is “inactive”.
Same read-out and setting: as for `O=C(Nc1cc(C(F)(F)F)ccc1N1CCCCC1)c1ccncc1`, the figure is 14.6 µM (active); as for `COc1ccc(CN2CCN(C(=O)CCNC(=O)c3ccc(C(C)(C)C)cc3)CC2)cc1`, 9.2 µM (active).
Regarding `O=C(O)CCc1nccc2c1[nH]c1ccccc12`, the Potency is 23.1 µM (active).
Same read-out and setting: as for `C[C@H](NC(c1cccc(C[P+](=O)O)c1)[C@H](C)O)c1ccc(Cl)c(Cl)c1` (stereo not given in full), the entry is “inactive”; as for `COc1c(CCC(=O)O)cccc1O[C@@H]1O[C@H](CO)[C@@H](O)[C@H](O)[C@H]1O`, “inactive”.
The same measure, in the same setting: as for `COc1cccc(CNC(=O)Nc2nc(-c3ccncc3)cs2)c1`, the figure is 18.4 µM (active); as for `Nc1nc(-c2nn(Cc3ccccc3F)c3ncccc23)ncc1C1CC1`, 1.32 µM (active); as for `O=C1Nc2ccccc2C(O)(c2ccccc2)C1O` (stereo not given), “inactive”.
With `CC(=O)N1CCc2ccc(O)c(OC3OC(COC4OCC(O)(CO)C4O)C(O)C(O)C3O)c2C1Cc1ccc(O)cc1` (stereo not given), the Potency entry is “inactive”.
The same measure, in the same setting: as for `CC1(C)CCC[C@@]2(C)[C@H]1[C@H](O)C=C(CO)[C@]2(O)CO`, the entry is “inactive”.
Same read-out and setting: as for `Nc1ncnc2c1c(I)cn2C1OC(CO)C(O)C1O` (stereo not given), the figure is 0.411 µM (active); as for `CNC(=O)c1ccccc1Nc1cc(Nc2ccc(N3CCOCC3)cc2OC)ncc1C(F)(F)F`, 0.326 µM (active).
On the same count and under the same terms, with `COc1cc(F)c(F)c(Nc2ccc(I)cc2F)c1NS(=O)(=O)C1(CC(O)CO)CC1` (stereo not given) the figure was 0.58 µM (active); with `O=C(NCCO)c1cc(C(=O)NCCO)cc(C(=O)NCCO)c1`, “inactive”.
Consider `O=C1c2ccccc2-c2c(NCCc3ccccc3)c(=O)[nH]c3cccc1c23`, for which the Potency was 23.1 µM (active).
Same read-out and setting: with `CCOC(=O)Nc1nc2ccccc2[nH]1` the figure was 10.3 µM (active).
On to `NC[C@@H]1O[C@@H](O[C@@H]2[C@@H](O[C@@H]3O[C@H](CO)[C@@H](O)[C@H]3O)[C@H](O)[C@@H](N)C[C@H]2N)[C@@H](N)[C@H](O)[C@H]1O`, for which the viability, % of control was 93.2% [at 9.25 µM].
`CCC/C=C/C=C/C1CC(O)C2(O)C(=O)OCC12` (stereo not given): the Potency entry is “inactive”.
Consider `CC(C)C1=CC2=CCC3[C@](C)(CCC[C@@]3(C)C(=O)O)C2CC1O` (stereo not given in full), for which the Potency entry was “inactive”.
Same read-out and setting: with `CC(=O)OC1CC(C)C2(CCC3(CC(=O)OC3O)O2)C2(C)CCCC(C)(C)C12` (stereo not given) the figure was 10 µM (active).
In the case of `O=c1[nH]ccc2nc(-c3ccc(CN4CCC(c5nc(-c6ccccn6)n[nH]5)CC4)cc3)c(-c3ccccc3)cc12`, the Potency was 9.2 µM (active).
Regarding `CC(=O)O[C@@H]1[C@H](O[C@@H]2OC[C@](O)(CO)[C@H]2O)[C@@H](O[C@@H]2O[C@@H](C)[C@H](O)[C@@H](O)[C@H]2O)[C@H](OC(=O)[C@]23CCC(C)(C)C[C@H]2C2=CCC4[C@@]5(C)C[C@H](O)[C@H](O[C@@H]6O[C@H](C(=O)O)[C@@H](O)[C@H](O)[C@H]6O)[C@@](C)(C(=O)O)C5CC[C@@]4(C)[C@]2(C)CC3)O[C@@H]1C` (stereo not given in full), the viability, % of control is 107% [at 9.25 µM].
In the case of `COc1cc(C2Oc3c(OC)cc(/C=C/C(=O)OC4CC(O)(C(=O)O)CC(O)C4O)cc3C2CO)ccc1O` (stereo not given), the Potency result is “inactive”.
As to `CCC(=O)c1cc(-c2ccc(Cl)cc2)n(-c2ccc(S(N)(=O)=O)cc2)c1C`, the Potency was 16.4 µM (active).
For the compound `CC(=O)OC1C(O)CC2(C)C(CCC(C)C23Cc2c(O)cc(CO)c(C=O)c2O3)C1(C)C` (stereo not given), the Potency was 11.2 µM (active).
Same read-out and setting: as for `COc1cc(CNC(=O)CCCC/C=C/C(C)C)ccc1O`, the figure is 18.4 µM (active).
Still for that read-out and setting: with `COc1cn(-c2ccc(-n3cccn3)cc2F)nc(-c2ccnn2-c2ccccc2)c1=O` the entry was “inactive”.
On the same count and under the same terms, with `CC(C)S(=O)(=O)NC[C@H](C)c1ccc(NC(=O)c2cc(F)cc(F)c2)cc1` the figure was 14.6 µM (active).
